Source: PubChem (several laboratories)
This is a sample that favours compounds with a hit; in the whole collection about 0.9% have one here.
Rv3671c protease: Rv3671c (M. tuberculosis) protease inhibition | P9WHR9 | inhibition, % at 5.96 µM | 320,000 compounds, 0.048% hits; in the data active = inhibition above about 38%;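 also: extracellular domain of Rv3671c used as enzyme; 0% = enzyme with DMSO and 100% = no enzyme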
UGM FP inh: Mtb UDP-galactopyranose mutase inhibition. purified UGM, fluorescence polarization probe displacement. P9WIQ1. inhibition, % at 10 µM. 320,000 compounds, 0.06% hits; in the data active = inhibition above about 10%, passing the limit was not always enough; inconclusive = no clear call, values can overlap the other calls
Mtb BioA inh: BioA (M. tuberculosis) enzyme inhibition; purified M. tuberculosis BioA enzyme, plate reader; inhibition, % at 9.99 µM; 360,000 compounds, 0.096% hits; AID 602481; in the data active = inhibition above about 40%; inconclusive = no clear call, values can overlap the other calls
FadD28 binding: blocks FadD28 binding to the bisubstrate probe; fluorescence polarization; inhibition, % at 12.5 µM; 360,000 compounds, 0.22% hits; AID 588549; in the data active = inhibition above about 8.5%, passing the limit was not always enough; inconclusive = no clear call, values can overlap the other calls
TcdB inh: inhibitors of Clostridioides difficile toxin B glycohydrolase; TcdB glycohydrolase enzymatic assay, plate reader; inhibition, % at 9.99 µM; 350,000 compounds, 0.24% hits; AID 652162; in the data active = inhibition above about 10%
RecA intein inh: inhibitors of M. tuberculosis RecA intein splicing; P9WHJ3; inhibition, % (test concentration not listed); cell-free RecA intein splicing, fluorescence; 290,000 compounds, 0.75% hits; AID 2221; in the data active = inhibition above about 30%; inconclusive = no clear call, values can overlap the other calls;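 also: 0% = vehicle wells and 100% = reference inhibitor control wells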
Target sequence (P9WHJ3 whole entry, looked up): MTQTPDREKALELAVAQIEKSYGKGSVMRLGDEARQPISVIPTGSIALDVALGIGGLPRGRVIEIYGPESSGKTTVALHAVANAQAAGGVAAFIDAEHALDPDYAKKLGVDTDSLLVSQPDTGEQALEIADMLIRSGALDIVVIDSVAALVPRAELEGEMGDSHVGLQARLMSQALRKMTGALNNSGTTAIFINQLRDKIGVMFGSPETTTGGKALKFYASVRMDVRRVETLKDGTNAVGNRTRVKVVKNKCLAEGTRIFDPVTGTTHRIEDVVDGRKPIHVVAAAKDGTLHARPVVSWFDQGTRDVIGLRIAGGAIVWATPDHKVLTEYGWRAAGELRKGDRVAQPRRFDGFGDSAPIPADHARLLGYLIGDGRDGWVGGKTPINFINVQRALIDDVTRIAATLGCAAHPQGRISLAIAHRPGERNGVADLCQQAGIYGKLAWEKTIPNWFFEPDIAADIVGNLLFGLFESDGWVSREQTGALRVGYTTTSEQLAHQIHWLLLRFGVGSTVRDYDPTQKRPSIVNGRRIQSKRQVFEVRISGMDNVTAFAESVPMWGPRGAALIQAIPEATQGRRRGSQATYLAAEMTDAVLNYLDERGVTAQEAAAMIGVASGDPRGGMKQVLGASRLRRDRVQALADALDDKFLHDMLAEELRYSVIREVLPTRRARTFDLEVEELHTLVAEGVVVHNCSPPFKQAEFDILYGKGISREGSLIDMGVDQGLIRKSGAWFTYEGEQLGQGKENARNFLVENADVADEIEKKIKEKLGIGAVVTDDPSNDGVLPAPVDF
Active calls of the source: *; ? = inconclusive; . = no result shown.

SMILES | Rv3671c protease | UGM FP inh | Mtb BioA inh | FadD28 binding | TcdB inh | RecA intein inh
O=C1/C(=C/c2ccc(O)c(O)c2)SC(=S)N1Nc1ccccc1 | . | . | . | -5 | . | 1
CN1C=C/C(=C\c2cc[n+](C)c3ccccc23)c2ccccc21 | . | . | 6 | -1 | 2 | 71*
Cc1ccc(S(=O)(=O)/N=C2/NC(=O)/C(=C/c3cc([N+](=O)[O-])ccc3O)S2)cc1 | 7 | -6 | 0 | 33* | -11 | -3
Cc1cccc(-c2ccc3ncnc(NCc4cccs4)c3c2)c1 | -17 | 1 | 1 | -9 | 1 | .
COc1cc(NC(=O)Cn2ncc(Cl)c(Cl)c2=O)c(C)cc1[N+](=O)[O-] | . | . | . | -2 | 2 | 53*
CC(=O)c1c(C)oc2ccc(N(C(=O)c3ccncc3)S(=O)(=O)c3ccccc3)cc12 | -3 | 2 | 0 | -2 | 2 | 0
O=C(CCCN1C(=O)/C(=C/c2ccco2)SC1=S)Nc1ccccc1C(=O)O | -5 | -3 | . | 45* | 0 | 17
CN1CCN(CCCN2c3ccccc3Sc3ccc(Cl)cc32)CC1 | 7 | 4 | 4 | 8.2* | -1 | 3
CCC(=O)Nc1ccc2c(c1)OC[C@@H](C)N(C(=O)COC)C[C@H](C)[C@H](OC)CN(C)C2=O | . | . | 2 | . | 0 | .
CSc1ccc(-c2nc3cnccn3c2Nc2ccc3c(c2)OCO3)cc1 | 0 | -3 | 61* | 1 | . | 9
O=C(CCl)Nc1ccccc1C(=O)Nc1ccc2c(c1)OCO2 | -5 | -1 | . | -1 | 2 | 38*
COc1cccc(S(=O)(=O)N2CCC3(CC2)CN[C@@H](CO)c2c3c3ccc(OC)cc3n2C)c1 | . | . | . | . | 1 | .
CO[C@@H]1CN(C)C(=O)c2ccc(NS(C)(=O)=O)cc2OC[C@@H](C)NC[C@@H]1C | . | . | 0 | . | 0 | .
CC(C)(C)c1csc(NC(=O)c2c(F)c(F)c(F)c(F)c2F)n1 | -5 | -1 | 6 | -1 | 1 | 31*
C[C@H]1CCCCO[C@@H](CN(C)C(=O)c2ccncc2)[C@@H](C)CN([C@@H](C)CO)C(=O)c2cc(NS(=O)(=O)c3ccc(Cl)cc3)ccc2O1 | . | . | 0 | . | 1 | .
C[C@@H]1CN([C@@H](C)CO)C(=O)c2cc(NC(=O)Nc3cccc4ccccc34)ccc2O[C@@H](C)CCCCO[C@H]1CN(C)S(=O)(=O)c1ccc(F)cc1 | . | . | . | . | -1 | .
O=C(Nc1ccccc1-c1ccccc1)c1ccccc1 | -2 | 0 | -1 | -1 | 1 | 3
Cc1cccc(NC(=S)NNC(=O)c2csc3c2CCC(C)C3)c1 (stereo not given) | 3 | . | 0 | 14* | 0 | 9
CC(=O)N1CCC2(CC1)C(C#N)=C(N)Oc1n[nH]c(C(F)(F)F)c12 | 7 | 1 | . | 2 | . | -10
Cc1ccc(S(=O)(=O)N(C)C[C@H]2Oc3ccc(NC(=O)C4CC4)cc3CC(=O)N([C@@H](C)CO)C[C@@H]2C)cc1 | . | . | -2 | . | 0 | .
CCC(=O)Nc1ccc2c(c1)C(=O)N(C)[C@H]1CC[C@H](CC(=O)NCC3CC3)O[C@@H]1CO2 | . | . | 0 | . | 1 | .
CCc1[nH]nc2c1C(c1cccnc1)C(C#N)=C(N)O2 (stereo not given) | -6 | 1 | 1 | -1 | . | 45*
CO[C@H]1CN(C)C(=O)c2cc(NS(=O)(=O)c3c(C)noc3C)ccc2OC[C@H](C)NC[C@H]1C | . | . | 0 | . | 0 | .
O=C(CCl)NCc1c(Cl)cccc1-n1cccc1 | -11 | -2 | -1 | -2 | 3 | 46*
C[C@@H]1CN([C@@H](C)CO)C(=O)c2cc(NC(=O)Cc3ccccc3)ccc2O[C@@H]1CN(C)S(=O)(=O)c1cn(C)cn1 | . | . | 0 | . | 0 | .
SMILES | Rv3671c protease | UGM FP inh | Mtb BioA inh | FadD28 binding | TcdB inh | RecA intein inh
O=C1NC(=O)N(Cc2ccccc2)C(=O)/C1=C\c1ccco1 | -19 | 1 | . | 28* | -1 | 0
CC(C)NC(=O)N1CC[C@@H]2[C@H]1c1cc(-c3ccc(F)cc3)ccc1N(C)[C@H]2CO | . | . | . | . | 12* | .
O=C(Cc1ccccc1)N1CCN(c2ccccc2F)CC1 | 3 | -1 | 0 | -1 | 0 | 0
Nc1nc2c(s1)CCc1c-2cnn1-c1ccccc1 | -61 | 3 | 3 | 1 | . | 98*
Nc1nonc1-n1nnc(C(=O)N/N=C/c2ccc(Br)cc2)c1CSC1=NCCS1 | -37 | . | 3 | -14 | . | 31*
CO[C@@H]1CN(C)C(=O)c2cc(NC(=O)c3ccc(Oc4ccccc4)cc3)ccc2OC[C@@H](C)N(C(C)=O)C[C@H]1C | . | . | -2 | . | -2 | .
CN(C)CCOc1ccc(/C(=C(/CCCl)c2ccccc2)c2ccccc2)cc1 | -1 | . | -1 | -3 | -2 | 33*
Cc1ccc(-n2nc(C)c3c2OC(N)=C(C#N)C3c2ccncc2)cc1 (stereo not given) | 10 | -1 | 2 | 1 | . | .
COc1cccc(N=C2NC(=O)/C(=C/c3cc([N+](=O)[O-])ccc3O)S2)c1 | 1 | 1 | -1 | 1 | 1 | -1
COc1cccc(S(=O)(=O)N[C@@H]2CC[C@H](CC(=O)NCc3ccncc3)O[C@@H]2CO)c1 | . | . | -1 | . | 0 | .
CCC(=O)Nc1ccc2c(c1)OC[C@@H](C)N(C(=O)NC(C)C)C[C@H](C)[C@@H](OC)CN(C)C2=O | . | . | -3 | . | 9 | .
O=C(N[C@@H]1C=C[C@@H](CC(=O)N2CCc3ccccc3C2)O[C@@H]1CO)C1CCOCC1 | . | . | . | . | 0 | .
Cc1[nH]n(-c2ccccc2)c(=O)c1/C=C1/C=c2ccccc2=N1 | . | . | . | 0 | 1 | 35*
CO[C@@H]1CN(C)C(=O)c2cc(NS(=O)(=O)c3cn(C)cn3)ccc2OC[C@@H](C)N(Cc2cccc(F)c2)C[C@H]1C | . | . | 1 | . | -1 | .
Cc1cc(C(C)(C)C)cc(S(=O)(=O)Nc2ccc(O)c(C(=O)O)c2)c1C | -3 | 17* | . | -2 | . | 0
CC(CCC(C)C(C)(C)C)[C@@H]1CC[C@H]2C3C[C@H](OS(O)(=S)=S)[C@H]4C[C@H](OS(O)(=S)=S)[C@@H](OS(O)(=S)=S)C[C@]4(C)[C@H]3CC[C@]12C (stereo not given in full) (tested in a mixture with another compound) | -66 | 1 | 23 | 65* | . | .
O=C1NC(=O)N(Cc2ccc(F)cc2)C(=O)/C1=C\C=C\c1ccco1 | -37 | -1 | -2 | 2 | 0 | -1
CN(C)C(=O)[C@@H]1[C@@H](CO)[C@@H]2Cn3c(ccc(-c4ccccc4)c3=O)[C@H]1N2C(=O)C1CCC1 | . | . | -1 | . | -1 | .
Cc1nn(C(=O)c2cccnc2)c(C)c1Sc1ccc(Br)cc1 | 1 | -1 | 1 | -8 | . | 44*
Cc1ccc(CNC(=O)C(Cc2ccccc2)NS(=O)(=O)c2cccs2)cc1 (stereo not given) | -8 | -1 | 5 | 16* | 1 | -2
CCCc1[nH]nc2c1C(c1ccc(OC)c(Cn3nnc4ccccc43)c1)C(C#N)=C(N)O2 (stereo not given) | -2 | 0 | 16 | 3 | . | 70*
CN(C)c1ccc(N=Nc2ccc(C(=O)O)cc2)cc1 | -7 | -1 | . | 1 | -4 | 0
CCOc1ccc(C2C(C#N)=C(N)Oc3nc[nH]c(=O)c32)cc1OC (stereo not given) | -7 | -1 | -2 | 4 | . | -4
CCN1/C(=C2\OC(=S)N(C)C2=O)C=Cc2ccccc21 | 2 | -1 | -2 | 2 | 11* | 1
CCCCOc1ccc(C(=O)C(CN2CCOCC2)c2ccccc2)cc1 (stereo not given) | -5 | -1 | 1 | -3 | . | 32*
